What all share (conditions): mRNA level, 48 h; actives raise or lower the signal
Read-out in assay [1]: Glutathione S-transferase M3 (GSTM3), GSTM3 (gene 2947)
The assay can be described thus: LTEA_HepaRG_GSTM3: Life Technologies and Expression Analysis (LTEA) Assay for Glutathione S-transferase M3 (GSTM3) using HepaRG (AID 2283501). The method in brief: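 HepaRG, plated 48 h, then serum-free induction medium; test chemical 48 h, duplicate; 100 uM top, half-log x8, 0.5% DMSO. Read-out: GSTM3 mRNA (TaqMan qRT-PCR, Fluidigm array). Bidirectional fit vs DMSO.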

Read-out in assay [2]: Heat shock 70 kDa protein 1 (HSPA1A), gene 3303
Nature of the assay: LTEA_HepaRG_HSPA1A: Life Technologies and Expression Analysis (LTEA) Assay for Heat shock 70 kDa protein 1 (HSPA1A) using HepaRG (AID 2283502). The method in brief:
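Readout is HSPA1A transcript level by microfluidic qRT-PCR, normalized to three housekeeping genes and analysed for gain or loss of signal relative to 0.5% DMSO. Human HepaRG cultures received test chemicals for 48 h at up to 100 uM.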

Read-out in assay [3]: Hypoxia-inducible factor 1-alpha (Homo sapiens) (UniProt Q16665)
The assay can be described thus: LTEA_HepaRG_HIF1A: Life Technologies and Expression Analysis (LTEA) Assay for Hypoxia-inducible factor 1 (HIF1A) Trancription factor using HepaRG (AID 2283503). The essentials: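 Differentiated HepaRG cells in serum-free induction medium exposed 48 h, in duplicate, to 8-point half-log series from 100 uM in 0.5% DMSO. HIF1A mRNA measured by TaqMan qRT-PCR, normalized to ACTB/GAPDH/POLR2A, fitted bidirectionally versus DMSO.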

Read-out in assay [4]: 3-Hydroxy-3-Methylglutaryl-CoA Synthase 2 (HMGCS2), HMGCS2 (gene 3158)
Nature of the assay: LTEA_HepaRG_HMGCS2: Life Technologies and Expression Analysis (LTEA) Assay for 3-Hydroxy-3-Methylglutaryl-CoA Synthase 2 (HMGCS2) using HepaRG (AID 2283504). The method in brief: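 HepaRG, plated 48 h then switched to serum-free induction media; cmpd 8-pt, max 100 uM, 1/2-log, 0.5% DMSO, n=2, 48 h. HMGCS2 mRNA by Fluidigm TaqMan qRT-PCR, ACTB/GAPDH/POLR2A norm; bidirectional fit vs DMSO.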

Read-out in assay [5]: HGF (gene 3082)
Nature of the assay: LTEA_HepaRG_HGF: Life Technologies and Expression Analysis (LTEA) Assay for Hepatocyte Growth Facto (HGF) using HepaRG (AID 2283505). The method in brief: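 Read-out is HGF transcript level by qRT-PCR, normalized to three housekeeping genes, fitted bidirectionally against 0.5% DMSO vehicle. Human HepaRG cells received test chemicals for 48 h at up to 100 uM.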

Read-out in assay [6]: Insulin Like Growth Factor 1 (IGF1), IGF1 (gene 3479)
Nature of the assay: LTEA_HepaRG_IGF1: Life Technologies and Expression Analysis (LTEA) Assay for Insulin Like Growth Factor 1 (IGF1) using HepaRG (AID 2283506). The method in brief:
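HepaRG, plated 48 h, then switched to serum-free induction media; test chemical 8-pt half-log from 100 uM (0.5% DMSO), duplicate, 48 h. Lysis in RLT, TaqMan qRT-PCR, norm. ACTB/GAPDH/POLR2A. Bidirectional fit vs DMSO.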

Read-out in assay [7]: Insulin-like growth factor-binding protein 1 (IGFBP1), IGFBP1 (gene 3484)
Nature of the assay: LTEA_HepaRG_IGFBP1: Life Technologies and Expression Analysis (LTEA) Assay for Insulin-like growth factor-binding protein 1 (IGFBP1) using HepaRG (AID 2283508). The method in brief:
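Thawed HepaRG cells are plated for 48 h, switched to serum-free induction medium, then dosed in duplicate for another 48 h (100 uM top, half-log steps). Lysates in RLT go to qRT-PCR, and gain or loss of signal is fitted relative to vehicle.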

Read-out in assay [8]: Interleukin 6 (IL6), IL6 (gene 3569)
Nature of the assay: LTEA_HepaRG_IL6: Life Technologies and Expression Analysis (LTEA) Assay for Interleukin 6 (IL6) using HepaRG (AID 2283509). The method in brief: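 Differentiated human HepaRG cells, plated 48 h then switched to serum-free induction medium, were exposed in duplicate for 48 h to eight half-log concentrations up to 100 uM in 0.5% DMSO. IL6 mRNA measured by qRT-PCR, normalized to ACTB/GAPDH/POLR2A.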

Read-out in assay [9]: Potassium channel subfamily K member 1 (KCNK1), KCNK1 (gene 3775)
Nature of the assay: LTEA_HepaRG_KCNK1: Life Technologies and Expression Analysis (LTEA) Assay for Potassium channel subfamily K member 1 (KCNK1) using HepaRG (AID 2283511). The method in brief: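 Differentiated human HepaRG cells in serum-free induction medium were exposed in duplicate for 48 h to 8 half-log concentrations up to 100 uM in 0.5% DMSO. KCNK1 mRNA was measured by TaqMan qRT-PCR, normalized to ACTB, GAPDH and POLR2A, and fitted bidirectionally versus DMSO.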

Read-out in assay [10]: Keratin 19 (KRT19), KRT19 (gene 3880)
The assay can be described thus: LTEA_HepaRG_KRT19: Life Technologies and Expression Analysis (LTEA) Assay for Keratin 19 (KRT19) using HepaRG (AID 2283512). The essentials:
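KRT19 transcript levels, measured by Fluidigm qRT-PCR against three housekeeping genes, are fitted for gain or loss of signal relative to DMSO. Human HepaRG cells receive test chemicals (top 100 uM, half-log steps, 0.5% DMSO) for 48 hours.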

Read-out in assay [11]: JUN Transcription Factor, JUN (gene 3725)
Nature of the assay: LTEA_HepaRG_JUN: Life Technologies and Expression Analysis (LTEA) Assay for JUN Transcription Factor using HepaRG (AID 2283513). The method in brief: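 Cells plated 48 h, medium switched to serum-free induction medium, then dosed 48 h (100 uM top, half-log dilutions, 0.5% DMSO). RNA isolated; JUN measured by qRT-PCR against three housekeeping genes; gain or loss fitted relative to DMSO.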

Read-out in assay [12]: Lipase C (LIPC), LIPC (gene 3990)
The assay can be described thus: LTEA_HepaRG_LIPC: Life Technologies and Expression Analysis (LTEA) Assay for Lipase C (LIPC) using HepaRG (AID 2283514). The essentials: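 Differentiated human HepaRG cells in serum-free induction medium were exposed in duplicate for 48 h to eight concentrations (top 100 uM, half-log steps, 0.5% DMSO). LIPC mRNA was quantified by TaqMan qRT-PCR, normalized to ACTB, GAPDH and POLR2A, with bidirectional fitting versus DMSO.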

Read-out in assay [13]: Lipoprotein lipase (LPL), LPL (gene 4023)
The assay can be described thus: LTEA_HepaRG_LPL: Life Technologies and Expression Analysis (LTEA) Assay for Lipoprotein lipase (LPL) using HepaRG (AID 2283515). The essentials: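 Differentiated human HepaRG cells in serum-free induction medium were exposed in duplicate for 48 h to eight half-log concentrations (top 100 uM) in 0.5% DMSO. LPL mRNA was quantified by TaqMan qRT-PCR, normalized to ACTB, GAPDH and POLR2A.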

Read-out in assay [14]: MicroRNA 122 (MIR122), gene 406906
Nature of the assay: LTEA_HepaRG_MIR122: Life Technologies and Expression Analysis (LTEA) Assay for MicroRNA 122 (MIR122) using HepaRG (AID 2283516). Also: the transcript read is the microRNA miR-122. The method in brief:
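HepaRG plated 48 h, switched to serum-free induction medium, then treated in duplicate for 48 h (100 uM top, half-log steps, 0.5% DMSO vehicle). RNA isolated, qRT-PCR performed, concentration-response fitted both directions relative to DMSO.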

Read-out in assay [15]: matrix metalloproteinase-10 (MMP10), MMP10 (gene 4319)
The assay can be described thus: LTEA_HepaRG_MMP10: Life Technologies and Expression Analysis (LTEA) Assay for matrix metalloproteinase-10 (MMP10) using HepaRG (AID 2283517). The essentials: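 HepaRG, collagen I, ~100,000 cells/well; serum-free induction medium; 48 h exposure, duplicate, 8-pt half-log to 100 uM, 0.5% DMSO. Readout: TaqMan qRT-PCR, normalized to ACTB/GAPDH/POLR2A; bidirectional fit vs DMSO.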

Read-out in assay [16]: MYC, MYC (gene 4609)
The assay can be described thus: LTEA_HepaRG_MYC: Life Technologies and Expression Analysis (LTEA) Assay for MYC using HepaRG (AID 2283518). The essentials: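 HepaRG, ~100,000 cells/well, collagen I; 48 h plating; serum-free induction medium; 48 h dosing, duplicate, 100 uM top, half-log, 0.5% DMSO; total RNA → qRT-PCR MYC; gain/loss fit vs DMSO.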

Read-out in assay [17]: Paternally Expressed 10 (PEG10), PEG10 (gene 23089)
Nature of the assay: LTEA_HepaRG_PEG10: Life Technologies and Expression Analysis (LTEA) Assay for Paternally Expressed 10 (PEG10) using HepaRG (AID 2283520). The method in brief:
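HepaRG, 48 h post-plating → serum-free induction medium → 48 h chemical exposure (duplicate, 8-pt, max 100 uM, half-log, 0.5% DMSO) → lysis in RLT → TaqMan qRT-PCR for PEG10, ACTB/GAPDH/POLR2A normalisation.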

Read-out in assay [18]: matrix metalloproteinase-3 (MMP3), MMP3 (gene 4314)
Nature of the assay: LTEA_HepaRG_MMP3: Life Technologies and Expression Analysis (LTEA) Assay for matrix metalloproteinase-3 (MMP3) using HepaRG (AID 2283519). The essentials: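 Differentiated human HepaRG cells, plated 48 h on collagen I, were exposed in duplicate for 48 h in serum-free induction medium to eight half-log concentrations up to 100 uM in 0.5% DMSO. MMP3 mRNA was quantified by TaqMan qRT-PCR, normalised to ACTB, GAPDH and POLR2A.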

Read-out in assay [19]: Interleukin 6 Receptor (IL6R), IL6R (gene 3570)
Nature of the assay: LTEA_HepaRG_IL6R: Life Technologies and Expression Analysis (LTEA) Assay for Interleukin 6 Receptor (IL6R) using HepaRG (AID 2283510). The essentials: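 Readout is IL6R transcript level by TaqMan qRT-PCR, normalized to three housekeeping genes and fitted bidirectionally against 0.5% DMSO controls. Human HepaRG cells received chemicals for 48 h in serum-free induction medium, highest concentration 100 uM.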

Calls of active or inactive are those of the source. The calls were made as follows: active = hit-call score of the fitted dose curve at least 0.9, where 1 is the maximum; inactive = score below 0.9.

The results in this text go back to PubChem BioAssay (EPA / NIEHS).

Sequence of Hypoxia-inducible factor 1-alpha (Homo sapiens) (Q16665 whole entry, looked up): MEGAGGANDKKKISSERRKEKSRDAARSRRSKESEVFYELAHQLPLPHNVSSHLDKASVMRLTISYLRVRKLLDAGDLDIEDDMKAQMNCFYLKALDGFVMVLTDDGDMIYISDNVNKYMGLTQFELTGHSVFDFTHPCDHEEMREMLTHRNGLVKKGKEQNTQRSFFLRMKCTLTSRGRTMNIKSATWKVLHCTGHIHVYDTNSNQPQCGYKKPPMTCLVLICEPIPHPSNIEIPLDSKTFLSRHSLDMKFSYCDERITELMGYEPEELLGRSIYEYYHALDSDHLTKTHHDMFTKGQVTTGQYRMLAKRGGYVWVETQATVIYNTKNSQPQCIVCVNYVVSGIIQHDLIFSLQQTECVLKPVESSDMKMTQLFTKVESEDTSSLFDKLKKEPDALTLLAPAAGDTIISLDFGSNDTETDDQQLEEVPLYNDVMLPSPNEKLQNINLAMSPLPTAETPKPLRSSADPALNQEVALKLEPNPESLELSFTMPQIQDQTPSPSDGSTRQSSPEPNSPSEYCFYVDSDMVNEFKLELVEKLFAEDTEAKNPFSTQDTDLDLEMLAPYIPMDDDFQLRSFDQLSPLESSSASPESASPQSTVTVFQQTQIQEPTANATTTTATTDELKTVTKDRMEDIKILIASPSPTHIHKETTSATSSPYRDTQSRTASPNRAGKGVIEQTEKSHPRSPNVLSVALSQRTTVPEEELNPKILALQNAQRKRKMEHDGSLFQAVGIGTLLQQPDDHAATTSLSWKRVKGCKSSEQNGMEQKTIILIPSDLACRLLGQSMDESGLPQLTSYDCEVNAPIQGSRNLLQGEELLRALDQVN

With `[O-][Cl+]O`, the compound was called inactive in assay [1], in [2], in assay [3], in assay [4], in assay [5] and in assay [6]. For the same compound, the call in assay [7], in assay [8], in assay [9], in assay [10], in assay [11] and in [12] was inactive. The outcome in assay [13], in [14], in assay [15], in assay [16] and in assay [17] was inactive.

With `[Cl-].[Cl-].[Hg+2]`, the call in assay [1], in assay [2], in assay [3], in [4], in assay [5] and in assay [6] was inactive. Also, the call in [7], in assay [9], in assay [11], in assay [12], in assay [13] and in assay [14] was inactive. For the same compound, the call in assay [15], in [16], in assay [18] and in assay [17] was inactive. The AC50 in [10] is 29.3 µM (active).

`CC(C)(OOC(C)(C)c1ccccc1)c1ccccc1`: the outcome in [1], in assay [2], in [3], in assay [4], in [5] and in assay [6] was inactive. In addition, the call in assay [7], in [19], in assay [9], in assay [10], in assay [11] and in assay [12] was inactive. The outcome in assay [13], in assay [14], in [15], in [16] and in [17] was inactive.

For the compound `ClC1=C(Cl)[C@]2(Cl)[C@H]3[C@H]([C@@H]4C=C[C@H]3C4)[C@@]1(Cl)C2(Cl)Cl`, the compound was classed as inactive in assay [1], in [2], in assay [3], in assay [4], in assay [5] and in [6]. The result in assay [7], in assay [19], in assay [9], in assay [10], in assay [11] and in assay [12] was inactive. Also, the outcome in assay [13], in assay [14], in [15], in [18] and in assay [17] was inactive. For the same compound, in [16], the AC50 is 50 µM (active).

For `C1=Cc2cccc3cccc1c23`, the compound was called inactive in assay [1], in [2], in [3], in assay [4], in [5] and in [6]. Also, the compound was classed as inactive in [7], in [9], in assay [10], in assay [11], in [12] and in assay [13]. Further, the result in assay [14], in assay [15], in [16], in [18] and in assay [17] was inactive.

With `CC(C)(C)OOC(=O)c1ccccc1`, the compound was called inactive in assay [1], in assay [2], in assay [3], in [4], in assay [5] and in assay [6]. The call in assay [7], in assay [19], in [9], in assay [10], in assay [11] and in assay [12] was inactive. For the same compound, the call in [13], in assay [14], in assay [15], in assay [16] and in assay [17] was inactive.

Regarding `COC(=O)c1ccccc1N`, the call in assay [1], in [2], in [3], in [4], in [5] and in [6] was inactive. For the same compound, the call in [7], in assay [19], in [9], in assay [10], in assay [11] and in assay [12] was inactive. Moreover, the compound was called inactive in [13], in [14], in assay [15], in [16] and in [17].
